Experimental data published in PubChem BioAssay.
Active and inactive are the calls of the source.

What was measured:
[1] = tested on: Human papillomavirus type 1a protein E7 (residues 44-93); assay: small molecules binding HPV E7 44-93 – biochemical, small-molecule microarray, residues 44-93, 635 nm fluorescence, primary screen (AID 1108); conditions: fluorescence 635 nm, higher = more signal;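 also: E7 fragment applied at 1 µg/mL in TBST for 1 h at 4 C; score combines spot fluorescence with its signal to noise ratio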
[2] = hepatitis C replication reporter changes, two-sided – Huh7 cells, luciferase reporter, HCV replication inhibitor project, primary screen (AID 1109); conditions: Huh7 HCV replicon luciferase reporter, 48 h; higher = more signal;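 also: huh7 hepatoma cells harbouring a luciferase neomycin HCV replicon reporter; luciferase luminescence as measure of HCV replicon replication; test concentration not given here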
[3] = target: Left-right determination factor 2 (Homo sapiens) (UniProt O00292); assay: small molecules binding LEFTY2 protein – biochemical, small-molecule microarray, 635 nm fluorescence scan, primary screen (AID 1110); conditions: higher = more signal
[4] = target: Calmodulin-1 (Homo sapiens) (UniProt P0DP23); assay: small molecules binding calmodulin-1 with EGTA – biochemical, small-molecule microarray, Cy5-labelled CALM1, profiling panel (AID 1111); conditions: Cy5-CALM1 binding fluorescence, higher = more signal;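 also: labelled calmodulin applied in Tris saline Tween buffer holding calcium plus EGTA and DTT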
[5] = target: Calmodulin-1 (Homo sapiens) (UniProt P0DP23); assay: small molecules binding Ca-loaded calmodulin-1 – biochemical, small-molecule microarray, Cy5-labelled CALM1, plus calcium, artefact control for SMM control-protein annotation, profiling panel (AID 1112); conditions: Cy5-CALM1 binding fluorescence, higher = more signal;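 also: score merges spot fluorescence with signal to noise from triplicate slides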
[6] = probe aWnt5a binding to arrayed compounds – biochemical, biotinylated probe, 635/667 nm fluorescence, primary screen (AID 1113); conditions: small-molecule microarray, higher = more signal;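 also: score merges 667 nm fluorescence intensity with signal-to-noise per printed feature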
[7] = probe aShh binding to arrayed compounds – biochemical, biotinylated probe, 635/667 nm fluorescence, primary screen (AID 1114); conditions: small-molecule microarray, higher = more signal;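 also: probe is biotin-labelled aShh protein from a stem cell growth factor screen; measures binding of labelled protein to compounds printed on the slide; score merges feature fluorescence at 667 nm with signal-to-noise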
[8] = probe aNog binding to arrayed compounds – biochemical, biotinylated probe, 635/667 nm fluorescence, primary screen (AID 1115); conditions: small-molecule microarray, higher = more signal;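 also: probe is biotinylated aNog protein used at 0.15 µg/mL for 1 h at 4 C; z-score combines 667 nm fluorescence of each spot with its signal to noise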
[9] = target: Torsin-1A-interacting protein 1 (Homo sapiens) (UniProt Q5JTV8); assay: compound microarray binding of lysate hLAP1 – cell lysate, small-molecule microarray, COS7 lysate, 635/667 nm fluorescence, primary screen (AID 1116); conditions: 635 nm fluorescence, higher = more signal
[10] = target: Alpha-bungarotoxin (Bungarus multicinctus) (UniProt P60615); assay: compounds binding labelled alpha-BTX control protein – biochemical, small-molecule microarray, Alexa647 label, 635/667 nm fluorescence, artefact control for SMM control protein annotation, profiling panel (AID 1117); conditions: alpha-BTX-A647 binding fluorescence, higher = more signal
Albumin (Bos taurus) = Albumin (Bos taurus) (UniProt P02769); assay: compounds binding labelled BSA control protein – biochemical, small-molecule microarray, Alexa647 label, 635/667 nm fluorescence, artefact control for SMM control protein annotation, profiling panel (AID 1118); conditions: BSA-A647 binding, fluorescence 635 nm, higher = more signal;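 also: score merges 667 nm emission intensity and signal-to-noise per printed compound spot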
[11] = probe aXIP binding to arrayed compounds – biochemical, NeuroSMM set, 635/667 nm fluorescence, primary screen (AID 1119); conditions: small-molecule microarray, higher = more signal, called active from +8 up or from −8 down;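 also: probe is the protein aXip251-270 applied at 1 µg/mL to compound-printed slides; binding of probe to printed compounds measured as 667 nm fluorescence plus signal to noise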
[12] = probe aNOTCH3 binding on compound microarray – biochemical, small-molecule microarray, 635/667 nm fluorescence, primary screen (AID 1120); conditions: higher = more signal;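 also: probe is a biotin-tagged antibody raised against NOTCH3 rather than NOTCH3 protein; score merges spot fluorescence near 667 nm with spot signal to noise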
[13] = probe aNOTCH2 binding on compound microarray – biochemical, small-molecule microarray, 635/667 nm fluorescence, primary screen (AID 1121); conditions: higher = more signal;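 also: score merges feature fluorescence read at 667 nm with its signal to noise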
[14] = target: Carbonic anhydrase 2 (Homo sapiens) (UniProt P00918); assay: compounds binding carbonic anhydrase 2 – biochemical, small-molecule microarray, Alexa647-labelled CAII, profiling panel (AID 1122); conditions: CAII-A647 binding fluorescence, higher = more signal
[15] = COS7 lysate on small-molecule microarray, probe aHis, 635 nm (AID 1123); conditions: COS7 cell lysate, fluorescence, higher = more signal;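 also: z-score combines 667nm fluorescence intensity with signal-to-noise per printed compound spot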
[16] = probe aLAP1 signal on lysate-treated microarray – cell lysate, small-molecule microarray, COS7 lysate, primary screen (AID 1124); conditions: probe aLAP1, fluorescence, higher = more signal;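 also: lysate comes from COS7 cells expressing LAP1 and is applied at 0.3 µg/mL; score merges spot fluorescence near 667 nm with signal-to-noise over triplicate slides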
Sam68 (KHDRBS1) = assay: compounds binding KHDRBS1 protein – biochemical, small-molecule microarray, 635 nm fluorescence, primary screen (AID 1125); conditions: higher = more signal;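 also: score merges 667 nm channel intensity with signal to noise over triplicate slides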
[17] = tested on: Chordin-like protein 2 (CHRDL2); assay: compounds binding chordin-like 2 – biochemical, small-molecule microarray, 635 nm fluorescence, primary screen (AID 1126); conditions: fluorescence 635 nm, higher = more signal;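 also: printed compound slides probed with Chrdl2 protein at 4 µg/mL for 1 h at 4 C; score merges 667 nm emission intensity with signal to noise over three replicate slides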
[18] = target: Concanavalin-A (Canavalia ensiformis) (UniProt P02866); assay: compounds binding concanavalin A lectin – biochemical, small-molecule microarray, Alexa647 label, 635 nm, artefact control for SMM control protein annotation, primary screen (AID 1127); conditions: ConA-A647 binding fluorescence, higher = more signal;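 also: z combines 667 nm emission intensity with signal-to-noise across three replicate slides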
Sequence of Concanavalin-A (Canavalia ensiformis) (P02866 whole entry, looked up): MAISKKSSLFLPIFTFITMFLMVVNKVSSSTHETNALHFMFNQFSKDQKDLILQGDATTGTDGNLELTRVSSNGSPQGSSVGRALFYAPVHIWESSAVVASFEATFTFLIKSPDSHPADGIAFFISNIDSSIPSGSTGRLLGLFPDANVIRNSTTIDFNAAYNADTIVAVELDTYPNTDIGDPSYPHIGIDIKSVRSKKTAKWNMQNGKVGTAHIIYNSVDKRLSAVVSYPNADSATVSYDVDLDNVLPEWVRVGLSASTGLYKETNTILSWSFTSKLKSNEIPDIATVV

Sequence of Alpha-bungarotoxin (Bungarus multicinctus) (P60615 whole entry, looked up): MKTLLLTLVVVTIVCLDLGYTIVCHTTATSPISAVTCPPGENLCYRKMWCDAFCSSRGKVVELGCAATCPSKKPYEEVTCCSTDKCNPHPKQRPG
Sequence of Left-right determination factor 2 (Homo sapiens) (O00292 whole entry, looked up): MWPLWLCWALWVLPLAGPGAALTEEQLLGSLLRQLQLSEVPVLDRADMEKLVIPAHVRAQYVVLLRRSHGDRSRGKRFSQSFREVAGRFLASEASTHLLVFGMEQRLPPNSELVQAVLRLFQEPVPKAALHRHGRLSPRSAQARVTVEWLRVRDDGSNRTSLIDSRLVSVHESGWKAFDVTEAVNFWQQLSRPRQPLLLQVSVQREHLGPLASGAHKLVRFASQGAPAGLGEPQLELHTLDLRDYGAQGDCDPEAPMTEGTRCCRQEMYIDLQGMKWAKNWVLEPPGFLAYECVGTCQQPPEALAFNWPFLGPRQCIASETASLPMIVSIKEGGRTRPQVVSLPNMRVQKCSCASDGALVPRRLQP
Sequence of Albumin (Bos taurus) (P02769 whole entry, looked up): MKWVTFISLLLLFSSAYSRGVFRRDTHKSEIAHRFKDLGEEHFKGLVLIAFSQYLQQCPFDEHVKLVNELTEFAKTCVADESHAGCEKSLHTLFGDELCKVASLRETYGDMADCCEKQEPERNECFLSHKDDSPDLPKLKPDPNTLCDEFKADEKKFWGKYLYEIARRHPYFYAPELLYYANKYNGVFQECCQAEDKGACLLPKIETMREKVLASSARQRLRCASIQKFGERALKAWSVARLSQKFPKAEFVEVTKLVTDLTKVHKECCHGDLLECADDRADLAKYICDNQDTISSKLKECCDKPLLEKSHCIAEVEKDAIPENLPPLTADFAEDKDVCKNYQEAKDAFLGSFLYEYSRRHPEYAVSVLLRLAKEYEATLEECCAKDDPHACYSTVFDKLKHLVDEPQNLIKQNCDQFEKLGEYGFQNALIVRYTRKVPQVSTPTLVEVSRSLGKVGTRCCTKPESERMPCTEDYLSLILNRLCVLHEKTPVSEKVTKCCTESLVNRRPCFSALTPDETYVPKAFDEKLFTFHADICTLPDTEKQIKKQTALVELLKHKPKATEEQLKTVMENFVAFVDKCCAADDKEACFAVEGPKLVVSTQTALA
Sequence of Torsin-1A-interacting protein 1 (Homo sapiens) (Q5JTV8 whole entry, looked up): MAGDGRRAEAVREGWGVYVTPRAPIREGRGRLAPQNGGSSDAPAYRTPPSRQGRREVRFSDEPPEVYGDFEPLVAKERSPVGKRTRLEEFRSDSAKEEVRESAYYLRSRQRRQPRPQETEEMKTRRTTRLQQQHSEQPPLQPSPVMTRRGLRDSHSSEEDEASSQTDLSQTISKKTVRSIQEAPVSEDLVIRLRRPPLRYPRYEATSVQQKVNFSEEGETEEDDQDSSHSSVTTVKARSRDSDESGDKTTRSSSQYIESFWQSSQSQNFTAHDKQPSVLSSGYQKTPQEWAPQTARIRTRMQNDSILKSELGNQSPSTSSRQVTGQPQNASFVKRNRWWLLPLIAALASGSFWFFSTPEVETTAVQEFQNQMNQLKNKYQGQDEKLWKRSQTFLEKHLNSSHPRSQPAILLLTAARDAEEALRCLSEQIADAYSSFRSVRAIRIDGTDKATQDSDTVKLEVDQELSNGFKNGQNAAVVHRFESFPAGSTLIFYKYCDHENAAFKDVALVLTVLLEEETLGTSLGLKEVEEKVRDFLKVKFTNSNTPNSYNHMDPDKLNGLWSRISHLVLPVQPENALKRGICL

With `C=CCOC(=O)[C@@]1(Cc2ccccc2)C[C@H]2CO[C@H](c3ccc(OC)cc3)N2C1=O` the composite z-score [1] was 0.206, the z-score [2] was -0.938 and the composite z-score [3] was 0.283. For the same compound, the composite z-score [4] was -0.388, the composite z-score [5] was -0.659 and the composite z-score [6] was -0.0846. The composite z-score [7] was -0.0035, the composite z-score [8] was -0.118 and the composite z-score [9] was 0.574. The composite z-score [10] was 0.352, the composite z-score (Albumin (Bos taurus)) was 0.484 and the composite Z-score [11] was -0.415 (inactive). For the same compound, the composite z-score [12] was -0.0615, the composite z-score [13] was -0.107 and the composite z-score [14] was -0.0067. For the same compound, the composite z-score [15] was 0.146, the composite z-score [16] was 0.0469 and the composite z-score (Sam68 (KHDRBS1)) was 0.168. For the same compound, the composite z-score [17] was 0.194 and the composite z-score [18] was 0.192.
In the case of `C=C(COC)/C(=C/C[C@H](OC(=O)c1ccncc1)c1ccccc1OCCO)c1cc(C(=O)OC)ccc1OC`, the composite z-score [1] is reported as 1.43, the z-score [2] is reported as -2.76 and the composite z-score [3] is reported as 0.753. The composite z-score [4] was -0.191, the composite z-score [5] was -0.59 and the composite z-score [6] was -0.0687. The composite z-score [7] was -0.494, the composite z-score [8] was -0.145 and the composite z-score [9] was -0.353. For the same compound, the composite z-score [10] was 0.251, the composite z-score (Albumin (Bos taurus)) was 0.601 and the composite Z-score [11] was 0.614 (inactive). For the same compound, the composite z-score [12] was 0.118, the composite z-score [13] was -0.11 and the composite z-score [14] was 0.752. For the same compound, the composite z-score [15] was 1.2, the composite z-score [16] was 0.0479 and the composite z-score (Sam68 (KHDRBS1)) was 1.27. The composite z-score [17] was 0.0156 and the composite z-score [18] was 0.784.
`CC(C)(C)OC(=O)CC[C@@]1(C(=O)NCC(O)CO)N=C(c2ccc(OCCCO)cc2)O[C@@H]1c1ccccc1CN=[N+]=[N-]` (stereo not given in full) gave a composite z-score [1] of 1.11, a z-score [2] of -0.75 and a composite z-score [3] of -0.222. For the same compound, the composite z-score [4] was 1.25, the composite z-score [5] was 0.311 and the composite z-score [6] was -0.124. The composite z-score [7] was 0.108, the composite z-score [8] was 0.72 and the composite z-score [9] was 1.64. The composite z-score [10] was 0.833, the composite z-score (Albumin (Bos taurus)) was 0.347 and the composite Z-score [11] was -0.0662 (inactive). The composite z-score [12] was 0.0297, the composite z-score [13] was 0.124 and the composite z-score [14] was 0.836. The composite z-score [15] was 1.34, the composite z-score [16] was 0.398 and the composite z-score (Sam68 (KHDRBS1)) was 0.941. The composite z-score [17] was 0.333 and the composite z-score [18] was 0.922.
For `CC(C)[Si]1(C(C)C)OCc2cc(-c3ccc(-c4ccc(Cl)c(Cl)c4)o3)nc(-c3ccccc3)c21`, the composite z-score [1] was -0.922, the z-score [2] was -1.16 and the composite z-score [3] was -1.59. The composite z-score [4] was -0.856, the composite z-score [5] was -0.341 and the composite z-score [6] was -0.16. The composite z-score [7] was 0.0121, the composite z-score [8] was -0.418 and the composite z-score [9] was -1.16. For the same compound, the composite z-score [10] was -0.597, the composite z-score (Albumin (Bos taurus)) was 0.566 and the composite Z-score [11] was 0.131 (inactive). For the same compound, the composite z-score [12] was -0.235, the composite z-score [13] was -0.234 and the composite z-score [14] was -0.895. It also gave a composite z-score [15] of -0.77, a composite z-score [16] of -0.714 and a composite z-score (Sam68 (KHDRBS1)) of -1.53. The composite z-score [17] was -0.541 and the composite z-score [18] was -0.746.
`CCOC(=O)C[C@H]1[C@H](OC(=O)Cc2ccc3c(c2)OCO3)[C@@H](NC(=O)c2ccc3ccccc3n2)c2cc(OCCCO)ccc2N1C(=O)c1ccc2ccccc2n1` gave a composite z-score [1] of 0.0977, a z-score [2] of -1.63 and a composite z-score [3] of 0.464. For the same compound, the composite z-score [4] was 0.509, the composite z-score [5] was -0.0205 and the composite z-score [6] was -0.0512. The composite z-score [7] was 0.0048, the composite z-score [8] was -0.115 and the composite z-score [9] was 0.0995. The composite z-score [10] was 0.406, the composite z-score (Albumin (Bos taurus)) was 0.208 and the composite Z-score [11] was -0.0069 (inactive). For the same compound, the composite z-score [12] was -0.0646, the composite z-score [13] was -0.135 and the composite z-score [14] was 0.371. It also gave a composite z-score [15] of 0.986, a composite z-score [16] of 0.171 and a composite z-score (Sam68 (KHDRBS1)) of 0.796. The composite z-score [17] was 0.0741 and the composite z-score [18] was 1.07.
Compound `COc1ccc(CCNC(=O)[C@@]2(Cc3ccccc3I)c3ccccc3C(=O)N(C3CCCCC3)[C@H]2c2ccc(CO)cc2)cc1` has a composite z-score [1] of 1.3, a z-score [2] of -3.2 and a composite z-score [3] of -0.425. The composite z-score [4] was 0.902, the composite z-score [5] was 0.609 and the composite z-score [6] was -0.0721. It also gave a composite z-score [7] of -0.0626, a composite z-score [8] of -0.158 and a composite z-score [9] of 0.0805. The composite z-score [10] was 0.678, the composite z-score (Albumin (Bos taurus)) was 0.471 and the composite Z-score [11] was -0.0065 (inactive). For the same compound, the composite z-score [12] was -0.0647, the composite z-score [13] was -0.162 and the composite z-score [14] was 0.218. For the same compound, the composite z-score [15] was 1.5, the composite z-score [16] was -0.167 and the composite z-score (Sam68 (KHDRBS1)) was 0.621. It also gave a composite z-score [17] of -0.718 and a composite z-score [18] of 0.969.
